Source: PubChem BioAssay (several laboratories)
In the library only some 3.2% were active in any assay of this set; here they are far more common.
p47phox inh – blocks human p47phox regulatory protein of NADPH oxidases. P14598. p47phox/p22phox peptide binding, fluorescence polarization, 2 h. inhibition, % at 24.7 µM. actives 0.53% (n = 220,000). AID 1274;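 active means inhibition above about 30%, limit read from the data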;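 further: 0% = p47phox with labelled peptide and 100% = labelled peptide alone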
Target sequence (P14598 whole entry, looked up): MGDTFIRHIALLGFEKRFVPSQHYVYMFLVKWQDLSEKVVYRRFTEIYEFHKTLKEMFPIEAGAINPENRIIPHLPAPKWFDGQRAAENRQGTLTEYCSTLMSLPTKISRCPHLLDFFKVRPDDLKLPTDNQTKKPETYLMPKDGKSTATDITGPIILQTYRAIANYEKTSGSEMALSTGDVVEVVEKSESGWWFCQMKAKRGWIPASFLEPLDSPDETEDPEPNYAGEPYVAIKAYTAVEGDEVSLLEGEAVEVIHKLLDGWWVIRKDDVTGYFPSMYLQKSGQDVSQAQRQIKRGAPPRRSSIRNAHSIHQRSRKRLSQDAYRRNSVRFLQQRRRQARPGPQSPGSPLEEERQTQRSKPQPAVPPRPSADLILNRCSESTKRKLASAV
Mcl1-Bid inh – disrupts binding of human Mcl-1 to Bid peptide; inhibition, % at 21.7 µM; Q07820; TR-FRET Mcl-1/Bid-Dy647 peptide binding, 1536-well; actives 0.97% (n = 220,000);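 active means compounds that cut the binding signal by more than half at the single screening dose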;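 further: His-tagged Mcl-1 with europium anti-His antibody binding Bid BH3 peptide; 0% = Mcl-1 plus peptide wells and 100% = peptide-only wells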
Mcl-1 Bim block – human Bim-Mcl-1 interaction inhibition; Bead-based flow cytometry, Bim peptide-Mcl-1 binding; inhibition, % at 10 µM; AID 1009; Q07820; actives 0.1% (n = 190,000); in the data active means inhibition above about 40%;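 further: 0% = no compound tracer wells and 100% = peptide blocker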
14-3-3 Bad inh – disrupts binding of bovine 14-3-3 zeta to phospho-Bad peptide; P63103; TR-FRET 14-3-3zeta/Dy647-pBad peptide displacement, 1 h; inhibition, % at 21.7 µM; actives 0.71% (n = 220,000);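 active means inhibition above about 70%, limit read from the data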;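 further: 0% = full 14-3-3 plus peptide FRET controls and 100% = background without 14-3-3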
Target sequence (P63103 whole entry, looked up): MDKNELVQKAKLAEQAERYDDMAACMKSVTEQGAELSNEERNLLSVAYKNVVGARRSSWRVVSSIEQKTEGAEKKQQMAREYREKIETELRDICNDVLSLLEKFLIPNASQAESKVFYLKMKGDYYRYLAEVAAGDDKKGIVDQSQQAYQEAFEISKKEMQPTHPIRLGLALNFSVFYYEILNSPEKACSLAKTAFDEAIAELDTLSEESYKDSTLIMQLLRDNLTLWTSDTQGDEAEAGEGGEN
Mcl1 Noxa PPI – disrupts binding of human Mcl-1 to Noxa peptide | Q07820 | TR-FRET Mcl-1/Noxa peptide binding, 2 h | inhibition, % at 21.7 µM | actives 1.5% (n = 220,000);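 active means compounds that cut the protein-peptide binding signal by more than 50% relative to plate controls in a single-dose test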;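 further: His-tagged Mcl-1 with rhodamine Noxa BH3 peptide and terbium anti-His antibody; 0% = Mcl-1 plus Noxa peptide wells and 100% = peptide-only wells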
Numbers without * were called inactive; / = no result given; + = active, no number.

SMILES | p47phox inh | Mcl1-Bid inh | Mcl-1 Bim block | 14-3-3 Bad inh | Mcl1 Noxa PPI
O=C(Cc1ccc(-n2cccc2)cc1)NC1CCCCCC1 | -21 | -31 | -4 | -6 | 2
O=C(CC1NCCNC1=O)Nc1ccc([N+](=O)[O-])cc1 (centres undefined) | -1 | -8 | -1 | -3 | -4
Cc1ccc2[nH]c(=O)cc(C(=O)OC(C)C)c2c1 | -3 | -4 | 0 | 2 | 3
S=c1[nH]nc(Cn2cnc3ccccc32)n1-c1ccccc1 | 11 | -31 | -10 | -8 | 17
O=C(NC1CCCCC1)N(Cc1nc2ccccc2c(=O)[nH]1)C1CCCC1 | 31* | -33 | -3 | / | -13
COc1ccc(N2CCN(C(=O)c3ccc4c(c3)OCO4)CC2)cc1 | -7 | 86* | -2 | -3 | -6
CCOC(=O)C1=C(COc2ccc(C)cc2)NC(=O)NC1c1cc(C)ccc1C (centres undefined) | + | -15 | -6 | -1 | 13
COc1ccc(C(=O)NNC(=O)CSc2nnc(COc3ccccc3OC)n2C)cc1 | -10 | -7 | -2 | -1 | 8
C=CCc1cccc2cc(C(=O)Nc3ccc(S(=O)(=O)Nc4nnc(CC)s4)cc3)c(=O)oc12 | -36 | 72* | -5 | 17 | 107*
Cc1cccc(Nc2cc(C)c3c(O)cccc3n2)c1C | -19 | -5 | 0 | -9 | 53*
COc1cc(CN2CCNC(=O)C2CC(=O)N2CCc3ccccc3C2)cc(OC)c1 (centres undefined) | 0 | -3 | -2 | 13 | 41
Cc1ccc2nc(NC(=O)c3cc(-c4ccco4)nc4ccccc34)sc2c1 | 5 | 53* | 0 | 8 | 42
CCCNC(=O)c1nc(C)n(-c2cc(Cl)ccc2Cl)n1 | 6 | -23 | -2 | -5 | 10
O=C(O)c1cccc(N/N=C/c2ccc(F)c(F)c2)c1 | -5 | -30 | 5 | 1 | 13
Nc1ccc2nc(-c3ccc(Cl)cc3)[nH]c2c1 | -20 | -78 | 0 | 11 | 85*
COc1ccccc1/C=C/C=N/N1CCN(Cc2ccc(Cl)cc2)CC1 | -4 | -7 | -2 | 74* | 29
Cc1cc(NC(=O)Nc2ccccc2F)ccc1Br | / | 1 | 0 | -5 | 13
COc1cc(/C=C2\SC(=O)N(c3ccc(Cl)cc3)C2=O)cc([N+](=O)[O-])c1O | -15 | 90* | 1 | 93* | 76*
CN(C)CCCn1c(SCC(=O)Nc2nc(-c3cccc(Br)c3)cs2)nc2ccccc2c1=O | 76* | -15 | / | -27 | 43
O=C(O)c1ccc(N/N=C/C2=C(N3CCOCC3)C(=C\c3ccccc3)/CC2)cc1 | -8 | -81 | / | -2 | 75*
Cc1cc(C(=O)N2CCOCC2)n(-c2ccccc2)n1 | -6 | 51* | 0 | -20 | 20
CC(=O)Oc1ccc(NC(=O)CSc2ccccc2)cc1 | -5 | 8 | 0 | -5 | 75*
Cc1ccc2nc(N/C(=N/S(=O)(=O)c3cccs3)c3ccccc3Cl)sc2c1 | -3 | -17 | 0 | -2 | 5
COc1cccc(Nc2nc(NCC3CCCO3)c3ccccc3n2)c1 (centres undefined) | -26 | 92* | 2 | 51 | 41
CCC(NC(=O)Nc1cc(C)on1)(C(F)(F)F)C(F)(F)F | -10 | 4 | / | 5 | 8
SMILES | p47phox inh | Mcl1-Bid inh | Mcl-1 Bim block | 14-3-3 Bad inh | Mcl1 Noxa PPI
C=CCNC(=O)C(=O)N/N=C/c1ccco1 | -3 | -5 | 1 | 2 | 5
O=C(OCc1cccc(F)c1)c1ccc2c(=O)n3c(nc2c1)CCC3 | -17 | 61* | / | 10 | -3
COc1ccc(S(=O)(=O)NC(C)(C)C)cc1-c1nnc2c3ccccc3c(C)nn12 | -3 | -16 | -1 | 10 | 9
O=C(/C=C/c1ccco1)NC(=S)Nc1cc(-c2nc3ccccc3s2)ccc1Cl | -6 | 63* | -4 | 26 | 64*
CCc1ccc2nc(NC(=O)c3ccc(N4C(=O)CCC4=O)cc3)sc2c1 | -15 | -28 | / | 7 | -46
CCS(=O)(=O)c1ccc(Sc2nncn2C)c([N+](=O)[O-])c1 | 124* | -7 | 2 | -3 | -13
CCn1cc(C(=O)NC(=S)Nc2cccc(O)c2)cn1 | 1 | -64 | 1 | -11 | 10
COc1ccc(N2CCN(C(=O)c3ccncc3)CC2)cc1 | -11 | 1 | -2 | -2 | 17
CN(C)c1ccc(NS(=O)(=O)c2cc(Cl)ccc2Cl)cc1 | 16 | -51 | -4 | 1 | 69*
CCOC(=O)c1cnc2c(-c3ccccc3OC)c(C)nn2c1C | -5 | 2 | 0 | -4 | 14
COc1ccc(CN2CCOCC2)cc1 | -10 | 27 | 3 | 74* | 41
N#C/C(=C/c1ccc(-c2cc([N+](=O)[O-])ccc2Cl)o1)C(N)=O | 13 | 57* | / | 49 | 70*
O=[N+]([O-])c1ccccc1CN1CCN(Cc2ccccn2)CC1 | 3 | 59* | 0 | 53 | 34
Cc1sccc1/C=N/NC(=O)c1cccc2ccccc12 | -4 | -10 | -2 | -1 | 92*
CC[n+]1oc(-c2ccccc2)cc1C | 6 | 15 | 4 | 1 | 16
O=C(O)CCC(CNS(=O)(=O)c1ccccc1)C(F)(F)F (centres undefined) | -2 | 0 | 2 | 0 | 70*
Cc1cc(/C=N/Nc2ccc([N+](=O)[O-])cn2)c(C)n1-c1ccc(C(=O)O)cc1 | -50 | 66* | 5 | 66 | 99*
CCOC(=O)C1(Cc2cccc(OC)c2)CCN(Cc2cnc(C)s2)CC1 | -2 | -34 | 0 | -13 | 0
Cc1cccc(NC(=O)COC(=O)c2ccc3c(c2)OCO3)c1C | 0 | -21 | 1 | -5 | 6
CCOC(=O)c1sc(Nc2nc3cc4c(cc3s2)OCO4)cc1C | -1 | 29 | / | 17 | 65*
COc1ccc(CCNC(=O)COc2ncnc3cc([N+](=O)[O-])ccc23)cc1 | -2 | 1 | 1 | 10 | 32
O=C(O)c1ccccc1N/N=C\c1ccnc2ccccc12 | -48 | -2 | -2 | 78* | 40
CC1=CC(=O)C=C(C)C1=NOC(=O)c1cccc([N+](=O)[O-])c1 | 2 | -10 | -3 | -7 | 53*
Cc1ccn(C(=O)c2ccc(NC(=O)C3CC3)cc2)n1 | 1 | -13 | 2 | -2 | -2
Cc1ccc(S(=O)(=O)NCCC(=O)OCC(=O)Nc2ccccc2Cl)cc1 | 33* | -20 | 0 | -9 | 14
Cc1oc(-c2ccc(Cl)cc2)cc1C(=O)O | -15 | -63 | / | 9 | -12
Cc1cc(O)ccc1Nc1nc2ccccc2nc1Nc1ccc(O)cc1C | 56* | 9 | 0 | 59 | 68*
CCOC(=O)c1cc2occc2n1CC(=O)NC1CCCCC1C (centres undefined) | -9 | 99* | -1 | 7 | 13
